The antibiotic and cytotoxicity screens of Wong et al. (2023)
Hit rate of the full screen: of about 39,000 compounds, about 3,300 (8.5%) were called active. The sample as a whole holds a higher share of actives than the screen did.

What follows are compounds tested on HepG2 (assay: cytotoxicity call (relative viability < 0.9)). Settings: 10 µM.

SMILES | cytotoxicity call
C[C@@H]1CCCCO[C@H](CN(C)S(=O)(=O)c2cccs2)[C@H](C)CN([C@H](C)CO)C(=O)c2cc(NC(=O)c3ccccc3)ccc2O1 | inactive
NCCC(=O)N[C@@H](Cc1cnc[nH]1)C(=O)O.[Zn+3] | inactive
C[C@H](CO)N1C[C@H](C)[C@H](CN(C)Cc2ccc(Cl)c(Cl)c2)Oc2ccc(NC(=O)Cc3cn(C)c4ccccc34)cc2CC1=O | active
CC(C)(C)NCC(O)COc1ccccc1C1CCCC1.O=S(=O)(O)O (stereo not drawn) | active
Cc1ccccc1S(=O)(=O)N1C[C@@H](O)COC[C@@H]2O[C@H](CC(=O)NCCc3ccncc3)CC[C@H]21 | inactive
C[C@]1(C(=O)NCC(F)(F)F)c2ccccc2C(=O)N(Cc2cc(F)cc(C(F)(F)F)c2)[C@H]1c1ccc(CO)cc1 | inactive
C[C@@H]1CCCCO[C@H](CN(C)Cc2ccc(C(=O)O)cc2)[C@H](C)CN([C@H](C)CO)C(=O)c2cc(NC(=O)Nc3cccc4ccccc34)ccc2O1 | inactive
CO[C@H](CN(C)S(=O)(=O)c1cn(C)cn1)[C@@H](C)CN(C(=O)Nc1ccc(C(F)(F)F)cc1)[C@H](C)CO | inactive
C[C@H]1CCCCO[C@H](CN(C)S(=O)(=O)c2ccccc2)[C@@H](C)CN([C@@H](C)CO)C(=O)c2cc(NC(=O)Nc3ccccc3)ccc2O1 | inactive
COc1cccc(O)c1O | active
OCc1cc(O)c2c(O)c3c(O)cccc3c(O[C@@H]3O[C@H](CO)[C@@H](O)[C@H](O)[C@H]3O)c2c1 | active
COc1ccc(CCN(C)CCCOc2ccc(S(=O)(=O)c3c(C(C)C)c4ccccc4n3C)cc2)cc1OC | active
COC[C@H](C)N1C[C@H](C)[C@@H](CN(C)Cc2ccc(Oc3ccccc3)cc2)Oc2c(NC(=O)c3ccncc3)cccc2C1=O | active
CC(C)=CCCC(C)=CCC1=C(C)C(=O)c2ccccc2C1=O | inactive
CN(C)CCOc1c(Br)cc(/C=C/C(=O)NCCCOc2c(Br)cc(CCN(C)C)cc2Br)cc1Br | active
C[C@@H]1CN([C@H](C)CO)C(=O)c2cc(NC(=O)C3CCCCC3)ccc2O[C@@H](C)CCCCO[C@H]1CN(C)S(=O)(=O)c1ccc(Cl)cc1 | inactive
C[C@H](CO)N1C[C@H](C)[C@@H](CN(C)C(=O)Nc2ccccc2)Oc2ccc(NC(=O)C3CC3)cc2CC1=O | inactive
C[C@H]1CN([C@@H](C)CO)S(=O)(=O)c2ccc(Br)cc2O[C@@H]1CN(C)C(=O)Cc1ccccc1 | inactive
Cc1ccc(-c2ccc(OC(=O)c3ccccc3F)cc2)cc1 | inactive
C[C@@H]1CCCCO[C@@H](CN(C)S(=O)(=O)c2ccccc2)[C@@H](C)CN([C@@H](C)CO)C(=O)c2cc(NC(=O)Nc3cccc4ccccc34)ccc2O1 | inactive
C[C@@H]1CN([C@@H](C)CO)C(=O)Cc2cc(NC(=O)Nc3ccc(C(F)(F)F)cc3)ccc2O[C@H]1CN(C)Cc1ccc(Oc2ccccc2)cc1 | inactive

SMILES | cytotoxicity call
Cc1ccc(S(=O)(=O)Nc2ccc3c(c2)C(=O)N([C@@H](C)CO)C[C@H](C)[C@H](CN(C)CC2CCCCC2)OCCCC[C@@H](C)O3)cc1 | inactive
C[C@@H]1CN([C@H](C)CO)C(=O)c2cc(NC(=O)Nc3ccc(F)cc3)ccc2O[C@H]1CN(C)Cc1ccc(-c2ccccc2)cc1 | inactive
C[C@@H]1CN([C@@H](C)CO)C(=O)Cc2cc(NC(=O)Cc3ccccc3)ccc2O[C@@H]1CN(C)Cc1ccc(-c2ccccc2)cc1 | active
O=C(NCCCn1ccnc1)C(=O)NC[C@H]1OCCN1S(=O)(=O)c1ccc(F)cc1 | inactive
C[C@H]1CN([C@@H](C)CO)C(=O)Cc2cc(NC(=O)Cn3cnnn3)ccc2O[C@@H]1CN(C)S(=O)(=O)c1ccc(F)cc1 | inactive
COc1ccc(C#Cc2ccc3c(c2)[C@]2(C(=O)N3)[C@H](c3ccccc3OCCO)N3[C@H](c4ccccc4)[C@H](c4ccccc4)OC(=O)[C@H]3[C@@H]2C(=O)O)cc1 | inactive
Cc1noc(C)c1NC(=O)N(C)C[C@H]1Oc2c(NS(=O)(=O)c3cn(C)cn3)cccc2C(=O)N([C@H](C)CO)C[C@@H]1C | inactive
COc1ccc(C=CC(=O)c2ccccc2)cc1 | active
C[C@@H]1CCCCO[C@H](CN(C)S(=O)(=O)c2ccc(F)cc2)[C@@H](C)CN([C@@H](C)CO)C(=O)c2cc(NS(=O)(=O)c3ccc(Cl)cc3)ccc2O1 | inactive
C[C@H]1CN([C@@H](C)CO)C(=O)c2cccc(NC(=O)C3CCCCC3)c2O[C@H]1CN(C)Cc1ccc(-c2ccccc2)cc1 | inactive
COCCOC(=O)N1C(=O)[C@@]2(c3cc(C#CC4=CCCCC4)ccc31)[C@H](c1ccccc1OCCO)N1[C@H](c3ccccc3)[C@H](c3ccccc3)OC(=O)[C@H]1[C@@H]2C(=O)N1CCc2cc(OC)c(OC)cc2C1 | inactive
CC1OC1P(=O)([O-])[O-].[Ca+2] (stereo not drawn) | inactive
Cc1noc(C)c1S(=O)(=O)Nc1ccc2c(c1)CC(=O)N([C@H](C)CO)C[C@@H](C)[C@@H](CN(C)CC1CC1)O2 | inactive
Cc1ccc(S[C@]2(C(=O)NC3CC3)CC(=O)N(C3CCCCC3)[C@@H]2c2ccc(CO)cc2I)cc1 | inactive
COc1ccc(CN(C)C[C@@H]2Oc3ccc(NC(=O)CCN4CCOCC4)cc3C(=O)N([C@@H](C)CO)C[C@H]2C)cc1 | inactive
Cc1ccc(S(=O)(=O)Nc2ccc3c(c2)C(=O)N([C@@H](C)CO)C[C@@H](C)[C@H](CN(C)CC2CCCCC2)OCCCC[C@H](C)O3)cc1 | inactive
C[C@@H]1CN([C@H](C)CO)C(=O)Cc2cc(NC(=O)CCN3CCOCC3)ccc2O[C@H]1CN(C)S(=O)(=O)c1cccs1 | inactive
C[C@@H]1CN([C@H](C)CO)C(=O)c2cccc(NC(=O)CCCCCC(=O)Nc3ccccc3N)c2O[C@@H]1CN(C)Cc1ccc(-c2ccccc2)cc1 | active
Clc1ccc2nncn2n1 | inactive
C[C@H]1CN([C@@H](C)CO)C(=O)c2cc(NC(=O)Nc3cccc4ccccc34)ccc2O[C@H]1CN(C)CC1CCCCC1 | active
Nc1nnc(SCC(=O)N2CCOCC2)[nH]1 | inactive

SMILES | cytotoxicity call
C[C@H](CO)N1C[C@H](C)[C@H](CN(C)Cc2ccc(-c3ccccc3)cc2)Oc2ccc(NC(=O)C3CCCCC3)cc2CC1=O | inactive
COc1ccccc1-c1ccc2c(c1)O[C@@H](CN(C)S(=O)(=O)c1ccccc1)[C@@H](C)CN([C@@H](C)CO)S2(=O)=O | inactive
Cc1noc(C)c1S(=O)(=O)N(C)C[C@H]1OCCCC[C@H](C)Oc2ccc(NC(=O)Nc3ccccc3)cc2C(=O)N([C@H](C)CO)C[C@H]1C | inactive
COc1ccc(S(=O)(=O)Nc2ccc3c(c2)C(=O)N([C@@H](C)CO)C[C@H](C)[C@@H](CN(C)S(=O)(=O)c2ccccc2)O3)cc1 | inactive
Cn1ccc(C(=O)N2CCC3(CCOC[C@@H]3NS(C)(=O)=O)CC2)n1 | inactive
C[C@H](CO)N1C[C@H](C)[C@@H](CN(C)Cc2ccc(Oc3ccccc3)cc2)Oc2ccc(NC(=O)Nc3ccc4c(c3)OCO4)cc2C1=O | inactive
COc1cc(N2CCC(N3CCN(C)CC3)CC2)ccc1Nc1ncc(Cl)c(Nc2ccccc2S(=O)(=O)C(C)C)n1 | active
CCCNS(=O)(=O)c1c[nH]c(C(=O)OC)c1 | inactive
C[C@@H]1CN([C@H](C)CO)C(=O)CCCn2cc(nn2)CO[C@H]1CN(C)S(=O)(=O)c1ccc(Cl)cc1 | inactive
Cc1noc(C)c1S(=O)(=O)Nc1ccc2c(c1)CC(=O)N([C@@H](C)CO)C[C@@H](C)[C@H](CN(C)Cc1ccc(Oc3ccccc3)cc1)O2 | inactive
Cc1ccc(S(=O)(=O)N(C)C[C@@H]2Oc3ccc(N(C)C)cc3CC(=O)N([C@H](C)CO)C[C@@H]2C)cc1 | active
COc1ccc(NC(=O)N(C)C[C@@H]2OCCCC[C@@H](C)Oc3ccc(NC(=O)Nc4ccc5c(c4)OCO5)cc3C(=O)N([C@H](C)CO)C[C@H]2C)cc1 | inactive
C[C@@H]1CCCCO[C@@H](CN(C)CC2CCCCC2)[C@H](C)CN([C@H](C)CO)C(=O)c2cc(NS(=O)(=O)c3ccc(Cl)cc3)ccc2O1 | active
COCC#Cc1cnc2c(c1)C(=O)N([C@H](C)CO)C[C@@H](C)[C@@H](CN(C)S(=O)(=O)c1ccccc1)O2 | inactive
C[C@@H]1CCCCO[C@@H](CN(C)CC2CCCCC2)[C@@H](C)CN([C@@H](C)CO)C(=O)c2cc(NC(=O)Nc3cccc4ccccc34)ccc2O1 | active
CO[C@@H]1CN(C)C(=O)c2cc(NS(C)(=O)=O)ccc2OC[C@@H](C)N(C(=O)c2ccc3c(c2)OCO3)C[C@@H]1C | inactive
COC(=O)Nc1nc2cc(C(=O)c3cccs3)ccc2[nH]1 | inactive
CN1C(=O)c2cc(NC(=O)c3ccc(F)cc3)ccc2OC[C@H]2O[C@H](CC(=O)N3CCOCC3)CC[C@H]21 | inactive
C[C@H](CO)N1C[C@H](C)[C@H](CN(C)C(=O)Nc2ccccc2)Oc2ccc(NC(=O)C3CC3)cc2CC1=O | inactive
C[C@H](CO)N1C[C@H](C)[C@H](CN(C)Cc2ccc(-c3ccccc3)cc2)Oc2ccc(NS(=O)(=O)c3ccccc3)cc2C1=O | inactive
